Source: PubChem (National Center for Advancing Translational Sciences (NCATS))
Only some compounds are listed: those with a hit (about 9.3% of all), similar ones and a draw of the others.
ELG1 repair inh: inhibitors of ELG1-dependent DNA repair in HEK293T cells; HEK293T ELG1-luciferase reporter, luminescence, 16 h; DNA damage induced by 5-fluorouridine; Potency, µM (titrated, usually from 46.1 µM), inactives show top-dose activity change, negative = inhibition, hits mostly inhibitors; 2.3% of 330,000 active; AID 504467; also: % is scaled to controls: 0 for no effect and ±100 for the full control effect; nearly all actives have a fitted effect of over 55% in size
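5-Fluorouridine DNA damage + compound/DMSO, 2,000 cells/well, 16 h, 37 °C/5% CO2. ONE-Glo, 30 min RT, luminescence. Readout = decrease in reporter signal.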
SMN2 splice enh: increases expression of the SMN2 splice variant; Potency, µM (highest dose often 46.1 µM), inactives show top-dose activity change, positive = activation, hits mostly activators; AID 1458; 2.8% of 210,000 active; HEK293 SMN2-luciferase splicing reporter, luminescence, 30-36 h; also: % of control where 0% means no effect; nearly all actives have a fitted effect of over 55% in size
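qHTS luciferase splicing reporter: luminescence rises when SMN2 exon 7 is included in transfected HEK293 cells. Compound exposure lasted 30-36 h at 37C, with 4.5 mM final sodium butyrate as control, followed by a ONE-Glo read.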
NPC1 prom act: NPC1 promoter activation | Potency, µM (highest dose often 9.22 µM), for the others: at the top dose activation, most hits filed as activators | 2.4% of 320,000 active | AID 485313 | Huh7 NPC1 promoter luciferase reporter, 24 h; also: % of control where 0% means no effect; nearly all actives have a fitted effect of over 60% in size
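Huh7 cells stably carrying NPC1 promoter–luciferase, plated in Opti-MEM with 10% FBS for 2 h, were exposed to compound in DMSO for 24 h at 37 °C; luciferase reagent was added for 10 min and luminescence read.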
Rab9 prom act: Rab9 promoter activation; 2.8% of 320,000 active; Potency, µM (highest dose often 9.22 µM), for inactives: at the top dose activation, negative = inhibition, usual class: activators; Huh7 Rab9 promoter-luciferase reporter, luminescence, 24 h; also: % of control where 0% means no effect; nearly all actives have a fitted effect of over 60% in size
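Luminescence read-out: Huh7 cells stably expressing Rab9-luciferase, treated 24 h with compound at 37 °C, then lysed with luciferase reagent for 10 min at ambient before reading.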
ELG1 genotox: inducers of genotoxicity in HEK293T ELG1-luciferase cells; HEK293T ELG1-luciferase reporter, luminescence, 16 h; Potency, µM (titrated, usually from 46 µM), without a hit: top-dose activity change, positive = activation, actives largely listed as activators; 1.3% of 330,000 active; also: % of control where 0% means no effect; nearly all actives have a fitted effect of over 60% in size
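Cells (2,000/well) expressing the ELG1-luciferase fusion are dosed by pin tool and kept 16 hr at 37 °C, 5% CO2. Signal comes from ONE-Glo luciferase reagent after 30 min at room temperature.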
FLuc modulator: firefly luciferase modulation, counter-screen for miR-21 project. AID 588342. 6.9% of 360,000 active. purified FLuc, Km substrates, luminescence inhibition. Potency, µM (series often up to 57.5 µM), for the others: at the top dose activity change, negative = inhibition, hits mostly inhibitors;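 also: plate controls were vehicle for no effect and reference inhibitor for full effect; nearly all actives have a fitted effect of over 55% in size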
Target sequence (P08659 whole entry, looked up): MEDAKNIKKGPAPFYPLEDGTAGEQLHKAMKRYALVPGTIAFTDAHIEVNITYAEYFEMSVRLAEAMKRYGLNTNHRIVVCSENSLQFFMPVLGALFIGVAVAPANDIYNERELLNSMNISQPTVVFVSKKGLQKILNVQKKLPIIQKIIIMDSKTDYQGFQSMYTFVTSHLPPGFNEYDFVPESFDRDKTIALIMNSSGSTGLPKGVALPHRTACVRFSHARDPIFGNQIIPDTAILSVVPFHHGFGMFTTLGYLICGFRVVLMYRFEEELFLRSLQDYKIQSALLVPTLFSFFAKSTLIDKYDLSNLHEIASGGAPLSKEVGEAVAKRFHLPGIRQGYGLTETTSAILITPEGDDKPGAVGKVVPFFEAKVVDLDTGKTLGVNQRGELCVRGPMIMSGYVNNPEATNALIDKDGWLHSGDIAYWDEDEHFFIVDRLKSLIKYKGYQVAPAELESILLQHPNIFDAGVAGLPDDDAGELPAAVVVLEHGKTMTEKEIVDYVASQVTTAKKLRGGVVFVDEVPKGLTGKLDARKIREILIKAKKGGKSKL
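Purified P. pyralis luciferase, 10 nM final, with Km-level 10 uM D-luciferin and 10 uM ATP in 50 mM Tris acetate pH 7.5, 10 mM Mg acetate, 0.01% Tween-20, 0.05% BSA; 6-point qHTS titration about 60 µM downward; luminescence read.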
* marks the source's active call; other numbers are inactive results; ? = inconclusive; . = no result given; [ ] = another dose, or the depositor's remark. Calls follow the shape of the dose curve; as a rule, active = well fitted curve in the direction sought with a large enough effect; inconclusive = small, poorly fitted or top-dose-only effect, or another doubt; inactive = no such curve, though single readings can be large; an effect the other way counts as inactive or inconclusive. Potency is read from the fitted curve at half-maximal effect.

SMILES | ELG1 repair inh | SMN2 splice enh | NPC1 prom act | Rab9 prom act | ELG1 genotox | FLuc modulator
CC1CC(C)CN(C(=O)CSc2nnc3ccccn23)C1 (configuration not stated) | ? | . | . | . | 1% | .
O=C(CCCCl)Nc1nc(-c2ccc3c(c2)OCCO3)cs1 | ? | . | 3.5µM* | 3.2µM* | 5.8µM* | 11µM*
COC(=O)C1CC(O)CN1C(=O)NC1CCCCC1 (configuration not stated) | 25% | -4% | -1% | 1% | 1% | -4%
CC(=O)N(c1ccccc1)c1nnc(-c2cnc(C)cn2)s1 | ? | . | 1.6µM* | 3.2µM* | 9.2µM* | ?
C=CCOc1ccc(/C=C/C(=O)OCC(=O)N2CCCc3ccccc32)cc1 | -9% | . | -1% | -4% | -4% | -2%
Cc1cc(NC(=O)c2cc(-c3ccc(OC(C)C)cc3)nc3ccccc23)no1 | -26% | . | 19% | 19% | 6% | 3µM*
CCc1ccccc1Nc1nc(N)nc(CSc2nnnn2C)n1 | 16% | 21% | -1% | 21% | 10% | 1%
O=C(N/C(=C/c1cccs1)c1nc2ccccc2[nH]1)c1ccccc1 | -2% | -14% | 0% | 5% | 1% | -1%
COc1ccccc1N=NC1C(=O)N(C(N)=S)N=C1C (configuration not stated) | 2% | . | -1% | 1% | -5% | ?
Cc1ccc(C(=O)NCC(=O)Nc2ccc(S(=O)(=O)Nc3cc(C)nc(C)n3)cc2)cc1 | 2% | . | . | . | 2% | .
Cc1ccn2c(CNCc3cnn(C)c3)c(C(=O)N3CCCCCC3)nc2c1 | -1% | . | 0% | 3% | 5% | 1%
c1ccc2oc(NC3=NCN(CC4CCCO4)CN3)nc2c1 (configuration not stated) | ? | 13µM* | ? | 4µM* | 10µM* | 17µM*
O=C(Cc1ccccc1F)Nc1nc2ccccc2[nH]1 | ? | 18% | 11% | 22% | 10% | -17%
CCOC(=O)c1ccccc1N/C=C/C(=O)c1cccs1 | 6% | . | 11% | ? | 2% | ?
CC(C)S(=O)(=O)CC(=O)c1ccc(Cl)cc1 | 1% | 13% | 0% | 19% | 0% | -5%
Cc1[nH]c2ccccc2c1/C=N/NC(N)=S | 1% | . | 2% | -1% | 4% | ?
CCC(=O)c1ccc(OCC(=O)Nc2cccc(S(=O)(=O)N(C)c3ccccc3)c2)cc1 | ? | . | -7% | -4% | 1% | 15µM*
CCc1nnc(NC(=O)CSc2nnnn2C)s1 | ? | 14% | -2% | 2% | -3% | 0%
Oc1ccc(-c2csc(Nc3ccccn3)n2)cc1O | ? | . | ? | -14% | 3.7µM* | 9.5µM*
COc1cc(C(=O)N/N=C(\c2ccccc2)c2ccccn2)cc(OC)c1OC | ? | -83% | -25% | -48% | ? | 1%
COc1ccccc1-n1cnnc1SCC(=O)NC1CCCC1 | 6% | . | 0% | 9% | 2% | 1%
C/C(=N\NC(=O)CSc1nc2ccccc2s1)c1cccnc1 | -1% | . | -4% | -4% | -5% | -6%
Cc1ccc(C(=O)Nc2ccc(S(=O)(=O)Nc3cnc4ccccc4n3)cc2)cc1 | ? | . | 0% | 5% | 14% | 27µM*
CC(CCCC(C)(C)O)NCc1cn[nH]c1-c1ccc2c(c1)OCO2 (configuration not stated) | -6% | . | -2% | 1% | -1% | 0%
Cc1ccc(NC(=O)COc2ccc(Br)cc2C)cc1 | ? | -2% | 18% | 29% | ? | 9.5µM*
SMILES | ELG1 repair inh | SMN2 splice enh | NPC1 prom act | Rab9 prom act | ELG1 genotox | FLuc modulator
O=C(COc1ccc(-c2ccccc2)cc1)N/N=C/c1cc(O)ccc1Br | 4% | 2%[1.84 µM] | 0% | 1% | 0% | 11µM*
CC1Cc2cc(S(=O)(=O)CCC(=O)Nc3ccc(Cl)cc3F)ccc2N1C(=O)C1CC1 (configuration not stated) | . | . | . | . | . | -12%
Cc1ccccc1CN1C(=O)c2ccccc2S1(=O)=O | -3% | . | 24% | 3% | -6% | 4%
O=C(NCCCN1CCCC1)c1ccc(CS(=O)(=O)c2c(Cl)cccc2Cl)o1 | ? | . | 0% | -3% | 3% | 5%
COc1ccccc1Cc1nc(-c2ccc(Br)o2)no1 | ? | 8% | 16% | 12% | 9% | 19µM*
COc1cccc(/C=C2\SC(=S)N(c3cccnc3)C2=O)c1OC | -13% | 10% | -1% | -4% | 0% | 2.4µM*
N#Cc1nc(-c2ccc(F)cc2)oc1N1CCC(C(N)=O)CC1 | 3% | . | -1% | 1% | 2% | -6%
Clc1ccc(OCc2cnc(Cl)s2)cc1 | 10% | -4% | -2% | 11% | 8% | 15µM*
COc1ccc(-c2nnc(NC(=O)C3CCCO3)s2)cc1 (configuration not stated) | ? | 24% | 2.5µM* | 4µM* | ? | 12µM*
Cc1ccc(OCC(=O)Nc2cccc(C)n2)c(C)c1 | ? | 23% | ? | ? | 4.1µM* | 4.3µM*
COc1ccc(/C=C/C(=O)c2cc(O)ccc2O)cc1 | . | -75% | . | . | . | .
CCOc1ccc(N=C2NC(=O)S/C2=C\c2ccc(N(C)C)cc2)cc1 | ? | 11µM* | 4.5µM* | ? | ? | 12µM*
Cc1nnc(SCC(=O)c2cc(C)n(C3CC3)c2C)s1 | ? | 25µM* | 2.2µM* | 2µM* | ? | 12µM*
COc1cc(OC)cc(-c2nc3nc(C)c(CCC(=O)Nc4ccc(C)cc4C)c(C)n3n2)c1 | . | -7% | . | . | . | -2%
CCCCn1cnc2cc(NCc3ccccc3Cl)ccc21 | . | 18% | . | . | . | 24µM*
CCN(CC)CCCn1c2c(c(SCC(=O)N3CCc4ccccc43)nc1=O)CCC2 | 5% | . | 0% | 1% | 16% | -1%
COc1ccc([C@H]2[C@H](C(=O)OC(C)(C)C)N3N=Cc4ccccc4C3C23C(=O)c2ccccc2C3=O)cc1OC (some centres not stated) | -2% | 10% | 0% | -2% | -2% | 15µM*
CC(C)C(=O)N1CCN(c2ccc(NC(=O)c3ccc([N+](=O)[O-])o3)cc2Cl)CC1 | -1% | -1% | -12% | -39% | -12% | 1%
COc1cccc(/C=C2\SC(N3CCCC(C)C3)=NC2=O)c1OC (configuration not stated) | ? | . | ? | ? | ? | 5.4µM*
